According to PubChem BioAssay (Tox21):
Where “and” joins values, the source holds several entries; their conditions need not be identical. Equal entries are not always repeated. Inconclusive results are not listed. Calls of active or inactive are those of the source. Unless noted, calls follow the shape of the dose curve; as a rule, active = well fitted curve in the direction sought with a large enough effect in the repeat runs; inconclusive = weak or mixed curves; inactive = no such curve, though single readings can be large; an effect the other way counts as inactive or inconclusive.

Legend:
[1] = qHTS assay to identify small molecule agonists of the androgen receptor (AR) signaling pathway in the presence of an antagonist - cell viability counter screen (AID 1259379); also: nearly all actives have a fitted effect of over 25% in size; also: potency is read from the fitted curve at half-maximal effect;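 as to activity change, negative = cytotoxicity: MDA-kb2 human breast cancer cells carrying an MMTV luciferase reporter; series mostly up to about 92 µM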
Procedure, shortened: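 MDA-kb2 human breast carcinoma cells (stable MMTV-luciferase, AR/GR responsive) were seeded 3,000 cells/well, pre-incubated 5 hr at 37C without CO2, then given 3.0uM nilutamide and compounds at 15 concentrations for 16 hr. Viability was read by CellTiter-Fluor fluorescence.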

[2] = qHTS assay to identify small molecule agonists of the estrogen receptor beta (ER-beta) signaling pathway - cell viability counter screen (AID 1259380); also: nearly all actives have a fitted effect of over 30% in size; also: potency is read from the fitted curve at half-maximal effect
Procedure, shortened: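 ER-beta-UAS-bla HEK293T cells in medium with 2% charcoal-stripped FBS were preincubated 6 hr at 37C, dosed with compound in DMSO for 16 hr, then after the bla read, CellTiter-Glo was added for 30 min at room temperature; luminescence recorded.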

[3] = qHTS assay to identify small molecule antagonists of the estrogen receptor beta (ER-beta) signaling pathway - cell viability counter screen (AID 1259382); also: nearly all actives have a fitted effect of over 55% in size; also: potency is read from the fitted curve at half-maximal effect;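 as to activity change, negative = cytotoxicity: HEK293T cells carrying ER-beta-UAS-bla reporter stimulated with estradiol; series mostly up to about 92 µM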
Procedure, shortened: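 ER-beta-UAS-bla HEK293T cells (2,000/well, 2% charcoal-stripped FBS) were pre-incubated 6 hr at 37C, then given compound plus 1nM final 17-beta-estradiol for 16 hr. Viability was read in the same wells by CellTiter-Glo luminescence after 30 min at room temperature.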

[4] = qHTS assay to identify small molecule agonists of the estrogen receptor alpha (ER-alpha) signaling pathway in the presence of an antagonist - cell viability counter screen (AID 1259386);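 also: cells exposed to compounds for 22 h at 37 °C before the viability read; nearly all actives have a fitted effect of over 30% in size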; also: potency is read from the fitted curve at half-maximal effect; as to activity change, negative = cytotoxicity: series mostly up to about 92 µM
Procedure, shortened: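 VM7Luc4E2 cells (endogenous full-length ER-alpha, 4×ERE-luciferase) were held 5 days in phenol red-free medium with 10% charcoal-stripped FBS, plated, then given 10.0nM ICI-182,780 and compounds at 15 concentrations for 22hr at 37C; viability read by CellTiter-Fluor fluorescence.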

[5] = qHTS assay to identify small molecule agonists of the TGF-beta/Smad signaling pathway - cell viability counter screen (AID 1346829); also: top concentration of the series differs between compounds; nearly all actives have a fitted effect of over 45% in size
Procedure, shortened: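 Luminescence from CellTiter-Glo, read after a 30 min room-temperature incubation, gives cell viability of SBE-bla HEK 293T cells treated 5 hr with compounds at 37 C.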

[6] = molecular target: Thyrotropin-releasing hormone receptor (Homo sapiens) (UniProt P34981); test: qHTS assay to identify small molecule agonists of the thyrotropin-releasing hormone receptor (TRHR) signaling pathway (AID 1346891; calls by dose curve; also: series mostly up to about 58 µM)
Chain of Thyrotropin-releasing hormone receptor (Homo sapiens) (P34981 whole entry, looked up): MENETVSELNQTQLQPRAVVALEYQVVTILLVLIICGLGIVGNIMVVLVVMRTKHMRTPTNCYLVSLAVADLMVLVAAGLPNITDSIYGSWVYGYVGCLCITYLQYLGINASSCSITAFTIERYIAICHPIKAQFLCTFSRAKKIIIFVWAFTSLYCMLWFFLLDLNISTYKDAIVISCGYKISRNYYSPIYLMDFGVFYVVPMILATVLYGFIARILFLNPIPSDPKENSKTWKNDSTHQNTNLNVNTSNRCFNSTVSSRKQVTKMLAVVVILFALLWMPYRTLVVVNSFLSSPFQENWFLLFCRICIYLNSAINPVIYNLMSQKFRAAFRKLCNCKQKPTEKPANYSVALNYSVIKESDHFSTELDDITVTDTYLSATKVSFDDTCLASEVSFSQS
Procedure, shortened: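 Cells: TRHR-Hek293, seeded and incubated 18 h. Dye loading: 2 h at 37 °C. Compound added from DMSO stock by pin tool. Read-out: kinetic calcium fluorescence over 3 min.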

[7] = qHTS assay to identify small molecule agonists or antagonists of the thyroid stimulating hormone receptor (TSHR) signaling pathway - wild type cell line counter screen (AID 1259384; calls by dose curve)
Procedure, shortened: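 Wild-type Hek293 cells, 800/well, 18 h at 37C, then compound with Ro20-1724 for 30 min RT. cAMP by HTRF (cAMP-d2/anti-cAMP cryptate), 1 h RT, fluorescence read. 15 concentrations, triplicates.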

[8] = molecular target: Progesterone receptor (Homo sapiens) (UniProt P06401); test: qHTS assay to identify small molecule agonists of the progesterone receptor (PR) signaling pathway (AID 1346784; calls by dose curve; also: nearly all actives have a fitted effect of over 30% in size)
Chain of Progesterone receptor (Homo sapiens) (P06401 whole entry, looked up): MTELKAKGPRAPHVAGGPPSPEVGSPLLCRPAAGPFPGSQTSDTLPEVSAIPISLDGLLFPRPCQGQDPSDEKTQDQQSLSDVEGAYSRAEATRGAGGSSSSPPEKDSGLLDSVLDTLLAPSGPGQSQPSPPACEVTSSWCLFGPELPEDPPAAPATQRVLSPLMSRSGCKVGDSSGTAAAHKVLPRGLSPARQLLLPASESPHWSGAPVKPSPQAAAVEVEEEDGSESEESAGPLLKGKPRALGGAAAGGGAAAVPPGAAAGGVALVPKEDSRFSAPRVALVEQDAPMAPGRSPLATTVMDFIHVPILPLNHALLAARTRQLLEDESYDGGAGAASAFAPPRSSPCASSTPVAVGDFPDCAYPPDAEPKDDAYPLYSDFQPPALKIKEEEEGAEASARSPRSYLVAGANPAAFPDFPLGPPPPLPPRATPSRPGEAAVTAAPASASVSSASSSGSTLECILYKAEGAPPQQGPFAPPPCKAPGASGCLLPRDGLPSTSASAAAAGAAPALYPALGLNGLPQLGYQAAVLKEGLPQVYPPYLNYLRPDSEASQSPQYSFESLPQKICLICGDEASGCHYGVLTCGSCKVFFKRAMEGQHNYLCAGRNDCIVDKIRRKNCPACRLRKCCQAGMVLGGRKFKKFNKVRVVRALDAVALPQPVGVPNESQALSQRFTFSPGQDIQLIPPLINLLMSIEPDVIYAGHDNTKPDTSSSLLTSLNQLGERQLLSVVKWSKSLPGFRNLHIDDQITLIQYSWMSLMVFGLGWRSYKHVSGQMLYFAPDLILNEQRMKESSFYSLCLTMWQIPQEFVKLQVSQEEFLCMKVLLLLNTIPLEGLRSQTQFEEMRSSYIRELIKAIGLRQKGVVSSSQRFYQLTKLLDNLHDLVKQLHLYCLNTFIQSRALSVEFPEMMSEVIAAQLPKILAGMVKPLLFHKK
Procedure, shortened: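 Cells (PR-UAS-bla HEK 293T, GripTite) were plated in assay medium containing 2% charcoal-stripped FBS and incubated 6 hr. Test compounds in DMSO were added for 16 hr at 37C. FRET substrate was then loaded for 2 hr at room temperature before fluorescence reading.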

[9] = qHTS assay to identify small molecule antagonists of the progesterone receptor (PR) signaling pathway - cell viability counter screen (AID 1346798); also: nearly all actives have a fitted effect of over 50% in size; also: potency is read from the fitted curve at half-maximal effect; as to activity change, negative = cytotoxicity: series mostly up to about 92 µM
Procedure, shortened: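 Counter screen for cytotoxicity: viability of PR-UAS-bla HEK293T cells was measured with CellTiter-Glo luminescence following 16 hr compound exposure in the presence of R5020.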

[10] = qHTS assay to identify small molecule agonists of the progesterone receptor (PR) signaling pathway - cell viability counter screen (AID 1346799; calls by dose curve; also: nearly all actives have a fitted effect of over 45% in size; also: potency is read from the fitted curve at half-maximal effect)
Procedure, shortened: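 Cells (PR-UAS-bla HEK293T) are plated at 3,000/well in 2% charcoal-stripped FBS medium, rested 6 hr, dosed and incubated 16 hr at 37C. CellTiter-Glo is then added and luminescence measured after 30 min at room temperature.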

[11] = qHTS assay to identify small molecule antagonists of the TGF-beta/Smad signaling pathway - cell viability counter screen (AID 1346824); also: nearly all actives have a fitted effect of over 50% in size
Procedure, shortened: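 SBE-bla HEK 293T cells, incubated overnight, then compound plus 0.25 ng/mL TGF-beta1 (stock added) for 5 hr at 37 C. Viability was read in the same wells by CellTiter-Glo luminescence after 30 min at room temperature.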

[12] = qHTS assay to identify small molecule agonists of the TGF-beta/Smad signaling pathway (AID 1346859; active = well fitted activation curve with a large enough effect in the signal ratio in the repeat runs, not every such curve was filed as active; the % refers to the signal ratio; also: series mostly up to about 77 µM)
Procedure, shortened: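 Reporter line: HEK 293T with stably integrated SBE-controlled beta-lactamase. Compound exposure lasts 5 hr at 37 C and 5% CO2; substrate loading follows for 2 hr at room temperature, with emission read at 460 and 530 nm.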

[13] = molecular target: Thyrotropin-releasing hormone receptor (Homo sapiens) (UniProt P34981); test: qHTS assay to identify small molecule antagonists of the thyrotropin-releasing hormone receptor (TRHR) signaling pathway (AID 1346877; active = well fitted inhibition curve with a large enough effect in the repeat runs, not every such curve was filed as active; also: series mostly up to about 51 µM)
Procedure, shortened: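 TRHR-expressing HEK293 cells were seeded, cultured 18 h at 37 °C, then loaded with calcium dye for 2 h. Compounds were pre-incubated 5 min at room temperature before 1 nM TRH (final) was added, and kinetic fluorescence was recorded for 3 min.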

[14] = Human pregnane X receptor (PXR) small molecule agonists, qHTS cell viability counter screen (AID 1346977); also: nearly all actives have a fitted effect of over 50% in size; also: potency is read from the fitted curve at half-maximal effect
Procedure, shortened: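 Cytotoxicity counter screen run in the same wells as the PXR luciferase assay, using PXR-Luc HepG2 cells in charcoal-stripped serum medium. Viability: CellTiter-Fluor fluorescence after 24hr compound treatment.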

[15] = molecular target: Estrogen receptor (Homo sapiens) (UniProt P03372); test: qHTS assay to identify small molecule agonists of the estrogen receptor alpha (ER-alpha) signaling pathway in the presence of an antagonist (AID 1259383; calls by dose curve; also: top concentration of the series differs between compounds; nearly all actives have a fitted effect of over 15% in size)
Chain of Estrogen receptor (Homo sapiens) (P03372 whole entry, looked up): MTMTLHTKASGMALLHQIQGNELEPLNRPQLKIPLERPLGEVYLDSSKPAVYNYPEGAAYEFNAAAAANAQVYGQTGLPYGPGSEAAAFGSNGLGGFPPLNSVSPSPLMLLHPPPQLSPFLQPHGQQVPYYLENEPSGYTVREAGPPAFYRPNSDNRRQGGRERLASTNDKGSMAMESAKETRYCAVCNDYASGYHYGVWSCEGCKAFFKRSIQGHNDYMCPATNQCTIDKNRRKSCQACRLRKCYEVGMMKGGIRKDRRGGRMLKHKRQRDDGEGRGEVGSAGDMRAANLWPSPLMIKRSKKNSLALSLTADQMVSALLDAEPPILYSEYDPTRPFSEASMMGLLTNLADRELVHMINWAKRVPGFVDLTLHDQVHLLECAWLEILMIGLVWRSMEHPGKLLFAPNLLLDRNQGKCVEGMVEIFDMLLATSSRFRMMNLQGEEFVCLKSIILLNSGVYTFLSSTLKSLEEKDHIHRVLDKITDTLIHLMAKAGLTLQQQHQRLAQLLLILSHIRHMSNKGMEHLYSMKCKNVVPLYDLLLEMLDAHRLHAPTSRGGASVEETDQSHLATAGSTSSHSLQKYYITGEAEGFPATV
Procedure, shortened: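 VM7Luc4E2 cells (endogenous full-length ER-alpha, 4×ERE-luciferase) were precultured 5 days in phenol red-free medium with 10% charcoal-stripped FBS, given 10.0nM ICI-182,780 (final), then treated with compounds at 15 concentrations for 22hr at 37C; luminescence read with ONE-Glo.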

[16] = molecular target: Thyrotropin receptor (Homo sapiens) (UniProt P16473); test: qHTS assay to identify small molecule antagonists of the thyroid stimulating hormone receptor (TSHR) signaling pathway (AID 1259385; calls by dose curve; also: nearly all actives have a fitted effect of over 20% in size)
Chain of Thyrotropin receptor (Homo sapiens) (P16473 whole entry, looked up): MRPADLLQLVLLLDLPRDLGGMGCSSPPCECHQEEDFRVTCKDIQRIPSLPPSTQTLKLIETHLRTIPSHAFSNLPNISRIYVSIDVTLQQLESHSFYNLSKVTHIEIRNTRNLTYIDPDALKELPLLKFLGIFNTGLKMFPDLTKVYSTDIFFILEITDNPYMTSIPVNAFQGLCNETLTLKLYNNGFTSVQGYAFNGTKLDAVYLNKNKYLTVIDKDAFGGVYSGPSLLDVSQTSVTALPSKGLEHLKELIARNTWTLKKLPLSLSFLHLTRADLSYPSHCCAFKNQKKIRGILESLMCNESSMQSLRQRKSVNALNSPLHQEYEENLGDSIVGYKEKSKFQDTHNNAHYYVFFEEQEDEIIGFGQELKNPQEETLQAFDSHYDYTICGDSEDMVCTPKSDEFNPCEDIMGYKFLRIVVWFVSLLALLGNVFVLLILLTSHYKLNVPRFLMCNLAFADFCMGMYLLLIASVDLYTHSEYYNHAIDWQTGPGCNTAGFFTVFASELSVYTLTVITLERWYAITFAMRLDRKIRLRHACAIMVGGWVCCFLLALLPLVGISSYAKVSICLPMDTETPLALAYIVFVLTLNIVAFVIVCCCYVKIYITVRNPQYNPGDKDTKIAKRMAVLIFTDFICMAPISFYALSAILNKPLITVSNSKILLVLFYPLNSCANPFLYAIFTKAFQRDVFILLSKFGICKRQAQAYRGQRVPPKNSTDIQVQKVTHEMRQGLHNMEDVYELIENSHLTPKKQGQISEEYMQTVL
Procedure, shortened: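 TSHR-HEK293 cells (800/well) plated 18 h, then compounds with Ro20-1724 and TSH at 1.5 ng/mL final, 30 min at room temperature. cAMP quantified by HTRF (cAMP-d2/anti-cAMP-cryptate, 1 h); 15 concentrations in triplicate.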

[17] = molecular target: Progesterone receptor (Homo sapiens) (UniProt P06401); test: qHTS assay to identify small molecule antagonists of the progesterone receptor (PR) signaling pathway (AID 1346795; active = well fitted inhibition curve with a large enough effect in the signal ratio in the repeat runs, not every such curve was filed as active; the % refers to the signal ratio; also: potency is read from the fitted curve at half-maximal effect)
Procedure, shortened: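 Antagonist mode: compounds tested against 1 nM (final) promegestone stimulation in HEK293T cells expressing PR-UAS-bla reporter, 16 hr at 37C, 5% CO2; beta-lactamase activity detected via B/G FRET substrate after 2 hr at room temperature.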
% is scaled to controls: 0 for no effect and ±100 for the full control effect.

CN(C)CCCN1c2ccccc2CCc2ccccc21
active: Potency [1] 61.1 µM | Potency [2] 30.6 µM and 23.7 µM | Potency [3] 27.3 µM and 23.7 µM
inactive: Potency [4] | Potency [5] | Potency [6]

CCCCCCC(C)OC(=O)COc1nc(F)c(Cl)c(N)c1Cl (stereo unspecified)
active: Potency [2] 68.6 µM
inactive: Potency [1] | outcome [7] | outcome [8] | Potency [9] | Potency [10] | Potency [11] | Potency [12] | Potency [13] | Potency [6] | Potency [14]

S=P(N1CC1)(N1CC1)N1CC1
inactive: Potency [1] | Potency [2] | Potency [3] | Potency [15] | outcome [7] | Potency [4] | outcome [8] | Potency [12] | Potency [13] | Potency [6] | Potency [14]

C=CC(=O)OCCOCC(CC)(COCCOC(=O)C=C)COCCOC(=O)C=C
active: Potency [1] 40.2 µM | Potency [2] 89.9 µM | Potency [4] 35.8 µM | Potency [17] 28.4 µM | Potency [9] 63.7 µM | Potency [10] 63.7 µM | Potency [14] 63.7 µM
inactive: outcome [7] | Potency [16] | Potency [11] | Potency [5] | Potency [12]

CO[Si](CCCNCCNCCN)(OC)OC
inactive: Potency [1] | Potency [2] | Potency [15] | outcome [7] | Potency [16] | Potency [4] | outcome [8] | Potency [17] | Potency [9] | Potency [10] | Potency [11] | Potency [5] | Potency [12] | Potency [13] | Potency [6] | Potency [14]

CCC(=O)CC(C)CC (stereo unspecified)
inactive: activity change, negative = cytotoxicity [1] 0.759% [at 0.35 µM] | activity change, negative = cytotoxicity [2] 3.56% [at 0.349 µM] | activation [15] -1.38% [at 0.349 µM] | cAMP activity change [7] -1.63% [at 0.349 µM] | activity change, negative = inhibition [16] 1.62% [at 0.349 µM] | activity change, negative = cytotoxicity [4] 1.18% [at 0.349 µM] | activation [8] -0.264% [at 0.349 µM] | activity change, negative = inhibition [17] 2.97% [at 0.348 µM] | activity change, negative = cytotoxicity [9] -3.42% [at 0.348 µM] | activity change, negative = cytotoxicity [10] 1.66% [at 0.349 µM] | viability change, negative = cytotoxic [11] 13.2% [at 0.29 µM] | activation [12] -0.839% [at 0.29 µM] | activity change, negative = cytotoxicity [14] 0.0659% [at 0.349 µM]

NCCCCCCNCCCCCCN
inactive: Potency [1] | Potency [2] | Potency [3] | Potency [15] | Potency [4] | outcome [8] | Potency [17] | Potency [9] | Potency [11] | Potency [5] | Potency [12] | Potency [13] | Potency [6] | Potency [14]

Cc1c(-c2ccc(O)cc2)n(Cc2ccc(OCCN3CCCCCC3)cc2)c2ccc(O)cc12
inactive: Potency [4]
active: Potency [1] 29.8 µM | Potency [2] 29.8 µM | Potency [3] 26.6 µM | Potency [10] 29.8 µM | Potency [14] 23.7 µM

[O]=[Zr]
inactive: Potency [1] | Potency [2] | Potency [3] | outcome [7] | Potency [16] | outcome [8] | Potency [17] | Potency [9] | Potency [10] | Potency [11] | Potency [12] | Potency [6] | Potency [14]

O=C(O)CCn1c2c(c3ccccc31)C[C@H](NS(=O)(=O)c1ccc(F)cc1)CC2
inactive: Potency [1] | Potency [2] | Potency [3] | Potency [4] | Potency [9] | Potency [10] | Potency [5] | Potency [14]

Cc1cccc(Br)c1
active: Potency [2] 27.4 µM | Potency [17] 10.9 µM | Potency [9] 54.8 µM
inactive: Potency [1] | outcome [7] | Potency [16] | Potency [4] | outcome [8] | Potency [11] | Potency [5] | Potency [12]
